The values that follow come from PubChem BioAssay (NCATS).

The target in assay [1] is Fructose-bisphosphate aldolase A (Oryctolagus cuniculus) (UniProt P00883). The assay is described as follows: qHTS Assay for Inhibitors of Fructose-1,6-bisphosphate Aldolase from Giardia Lamblia: Rabbit FBPA Selectivity (AID 2794; active = well fitted inhibition curve with a large enough effect; also: % is scaled to controls: 0 for no effect and ±100 for the full control effect; nearly all actives have a fitted effect of over 60% in size). The method in brief:
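To triage Class I aldolase inhibitors, rabbit FBPA activity is followed through a glyceraldehyde-3-phosphate-linked enzyme cascade feeding AmpLite Red. Compounds (up to 57.5 uM final) sit 10 min with coupling enzymes before substrate; fluorescence is read 20 min later.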
(qHTS replaces the single test concentration by a dilution series.)

The nature of assay [2]: qHTS Assay for Inhibitors of Fructose-1,6-bisphosphate Aldolase from Giardia Lamblia: Coupling assay counterscreen confirmation (AID 2795; active = well fitted inhibition curve with a large enough effect; also: % is scaled to controls: 0 for no effect and ±100 for the full control effect; nearly all actives have a fitted effect of over 55% in size). The method in brief:
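Counterscreen, no aldolase: coupling enzyme reagent + cpd (up to 57.5 uM final), 10 min RT; add substrate + coupling system + AmpLite Red, 20 min RT; fluorescence ex 525/em 598 nm.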

The target of assay [3] is Lysosomal acid glucosylceramidase (Homo sapiens) (UniProt P04062). The assay is described as follows: Glucocerebrosidase-p2 (AID 348; in the data active = potency below about 10 µM; also: potency is read from the fitted curve at half-maximal effect). The settings on record: purified GBA, blue fluorogenic substrate, 40 min. In outline: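 Normal human glucocerebrosidase (0.2 nM) with blue fluorogenic substrate (80 uM final) in citrate/phosphate pH 5.9 with 10mM sodium taurocholate, 0.01% tween-20; 40 min RT, NaOH/glycine stop; fluorescence Ex 365/Em 440; AC50 from a titration from 0.6 nM upwards.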
Sequence of Lysosomal acid glucosylceramidase (Homo sapiens) (P04062 whole entry, looked up): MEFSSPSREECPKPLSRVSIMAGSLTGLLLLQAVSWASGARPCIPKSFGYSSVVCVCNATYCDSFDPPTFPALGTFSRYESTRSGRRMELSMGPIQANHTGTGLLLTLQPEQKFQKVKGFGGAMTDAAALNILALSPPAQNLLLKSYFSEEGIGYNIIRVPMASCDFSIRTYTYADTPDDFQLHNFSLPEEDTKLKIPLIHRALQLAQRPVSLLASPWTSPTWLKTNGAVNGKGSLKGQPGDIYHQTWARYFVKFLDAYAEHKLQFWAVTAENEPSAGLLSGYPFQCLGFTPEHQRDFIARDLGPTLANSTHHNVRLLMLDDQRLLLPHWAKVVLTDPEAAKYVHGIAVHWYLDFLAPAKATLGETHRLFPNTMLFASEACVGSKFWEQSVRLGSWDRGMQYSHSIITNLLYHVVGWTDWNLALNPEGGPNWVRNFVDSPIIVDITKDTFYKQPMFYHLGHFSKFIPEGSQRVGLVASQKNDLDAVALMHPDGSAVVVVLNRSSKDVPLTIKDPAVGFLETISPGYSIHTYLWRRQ

Assay [4] can be described thus: AP1 Signaling Pathway (AID 357).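 Also: ME-180 reporter cells stimulated with EGF at its EC50 level; % is scaled to controls: 0 for no effect and ±100 for the full control effect.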 The settings on record: ME-180 AP-1-bla reporter, EGF-induced, beta-lactamase ratio, 5 h; at 7.69 µM (top of the series) unless noted. In outline:
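AP-1-bla ME-180 cells, Opti-MEM + 0.5% dialyzed FBS, plated overnight 37 °C. Cpd titration + EC50 EGF, 5 h 37 °C. CCF4 2.5 h RT; ex 405, em 460/530 ratio → %activity, AC50.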

In assay [5] the target is Cytochrome P450 1A2 (Homo sapiens) (UniProt P05177). Description: p450-cyp1a2 (AID 410; calls by dose curve; also: potency is read from the fitted curve at half-maximal effect). The method in brief: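 O-Demethylation of luciferin 6' methyl ether by human CYP1A2 is monitored as luciferase luminescence. Substrate sits at Km (100uM); enzyme is 20nM. Values are scaled to 57 uM furafylline as maximal inhibition.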
Sequence of Cytochrome P450 1A2 (Homo sapiens) (P05177 whole entry, looked up): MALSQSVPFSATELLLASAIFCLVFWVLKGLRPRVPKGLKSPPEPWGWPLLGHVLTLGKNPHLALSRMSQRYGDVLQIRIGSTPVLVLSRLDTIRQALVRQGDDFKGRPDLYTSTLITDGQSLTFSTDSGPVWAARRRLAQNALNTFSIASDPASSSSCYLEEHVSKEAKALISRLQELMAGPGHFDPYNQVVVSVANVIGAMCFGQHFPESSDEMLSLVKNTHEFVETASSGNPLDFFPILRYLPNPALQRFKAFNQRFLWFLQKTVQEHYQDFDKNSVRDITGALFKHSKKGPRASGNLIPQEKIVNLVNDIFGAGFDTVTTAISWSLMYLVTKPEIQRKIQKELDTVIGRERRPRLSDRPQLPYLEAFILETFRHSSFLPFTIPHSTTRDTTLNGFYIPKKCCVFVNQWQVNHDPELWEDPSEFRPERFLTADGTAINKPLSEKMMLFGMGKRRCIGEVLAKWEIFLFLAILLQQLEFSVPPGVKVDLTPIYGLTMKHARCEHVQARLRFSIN
A short description of assay [6]: NFAT Signaling Pathway (AID 444).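 Also: carbachol stimulus at about its EC50 of 1 µM final; % is scaled to controls: 0 for no effect and ±100 for the full control effect.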 To be noted: Jurkat NFAT-bla M1, carbachol, beta-lactamase ratio, 5 h; at 7.69 µM (top of the series) unless noted. The method in brief: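 Read-out: CCF4 FRET ratio (460 nm/530 nm) after 1 h RT dye loading, used for %activity and AC50 from titration series. Cells: Jurkat NFAT-β-lactamase/M1 line, treated with compound plus 1 uM carbachol for 5 h, 37 °C.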

Assay [7] is described as follows: Stat Signaling Pathway (AID 446).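 Also: ME-180 cervical cancer cells given 40 pM IL-6 alongside compound; SIE-controlled beta-lactamase reporter measured as 460/530 nm FRET emission ratio; % is scaled to controls: 0 for no effect and ±100 for the full control effect.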 The settings on record: ME-180 (cervical carcinoma) SIE beta-lactamase reporter, IL-6 stimulated, 5 h; at 7.69 µM (top of the series) unless noted. In outline:
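FRET read-out (405 nm excitation, 460/530 nm emission) of a beta-lactamase reporter under a STAT-inducible element in ME-180 cervical carcinoma cells. Cells with compound receive 40 pM IL-6 for 5 h. Values are normalised to AC90 stimulation and AC90 JAK-inhibitor controls.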

Assay [8] deals with Glucocorticoid receptor (Homo sapiens) (UniProt P04150). Description: GR-GFP Redistribution (AID 450;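 active = compounds whose dose series gives a full or clear partial fitted curve of increased nuclear translocation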; also: potency is read from the fitted curve at half-maximal effect). To be noted: U2OS GR-GFP nuclear translocation, laser cytometry, 2 h.
Sequence of Glucocorticoid receptor (Homo sapiens) (P04150 whole entry, looked up, the tested form may be a part): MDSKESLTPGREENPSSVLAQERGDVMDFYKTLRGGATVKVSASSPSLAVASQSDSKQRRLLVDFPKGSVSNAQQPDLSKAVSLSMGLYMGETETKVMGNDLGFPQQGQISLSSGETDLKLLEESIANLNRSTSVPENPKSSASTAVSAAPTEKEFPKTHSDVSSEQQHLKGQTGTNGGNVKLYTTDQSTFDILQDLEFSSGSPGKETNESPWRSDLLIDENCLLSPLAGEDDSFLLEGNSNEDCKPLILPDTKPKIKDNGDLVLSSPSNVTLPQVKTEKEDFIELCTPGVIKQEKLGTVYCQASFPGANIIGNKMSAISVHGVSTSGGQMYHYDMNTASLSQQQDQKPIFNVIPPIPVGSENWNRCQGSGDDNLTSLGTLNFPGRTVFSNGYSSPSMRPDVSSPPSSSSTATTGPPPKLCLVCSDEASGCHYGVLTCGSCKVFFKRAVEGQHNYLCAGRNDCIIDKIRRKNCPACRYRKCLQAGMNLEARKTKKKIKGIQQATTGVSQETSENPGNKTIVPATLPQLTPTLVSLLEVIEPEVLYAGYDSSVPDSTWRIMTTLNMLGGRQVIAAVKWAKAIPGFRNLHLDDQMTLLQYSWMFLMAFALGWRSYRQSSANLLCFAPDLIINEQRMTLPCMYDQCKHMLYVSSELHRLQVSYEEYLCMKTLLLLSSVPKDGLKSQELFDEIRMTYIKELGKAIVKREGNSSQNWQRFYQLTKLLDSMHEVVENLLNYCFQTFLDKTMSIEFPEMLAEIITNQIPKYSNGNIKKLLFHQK
Assay [9] shares this target. The assay is described as follows: GR-EFC Redistribution (AID 451; calls by dose curve; also: potency is read from the fitted curve at half-maximal effect). The settings on record: CHO-K1 GR-EFC translocation, beta-gal luminescence, 2 h. In outline: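 Translocation of GR-ED fusion to nuclear EA restores b-gal, read by luminescence after 1 h room-temperature detection. Engineered CHO-K1 biosensor cells, 1,000/well, exposed 2 h at 37 C to titrations up to 46 uM final.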

For assay [10], the target named is Mitogen-activated protein kinase 10 (Mus musculus) (UniProt Q61831). Description: JNK3 AlphaScreen Assay (AID 530).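 Also: kinase came from lysate of stimulated human HepG2 cells; signal reports phosphorylation of biotinylated GST-cJun 1-79 at Ser73 with 10 µM ATP; % is scaled to controls: 0 for no effect and ±100 for the full control effect.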 The method in brief:
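qHTS titrations with 15 min compound pre-incubation before adding ATP (10 uM final). Read-out: AlphaScreen of Ser73-phosphorylated biotin-GST-cJun using HepG2 lysate JNK3 activated by IL-1β and TNFα.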

Assay [11] addresses Fructose-bisphosphate aldolase (Giardia intestinalis (strain ATCC 50803 / WB clone C6)) (UniProt A8B2U2). Description: qHTS Assay for Inhibitors of Fructose-1,6-bisphosphate Aldolase from Giardia Lamblia: Primary screen confirmation (AID 2787; active = well fitted inhibition curve with a large enough effect;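 also: aldolase product measured through coupled diaphorase step turning resazurin into fluorescent resorufin; % is scaled to controls: 0 for no effect and ±100 for the full control effect; nearly all actives have a fitted effect of over 45% in size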). In outline:
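FBPA (40 nM in enzyme reagent, with 30 uM ZnCl2) was preincubated 10 min at RT with compound up to 57.5 uM final. Substrate plus coupled detection system was then added, and fluorescence (525/598 nm) was read after 20 min at RT.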

Assay [12] has as its target 3',5'-cyclic-AMP phosphodiesterase 4B (Homo sapiens) (UniProt Q07343). Description: qHTS Assay for Inhibitors of PDE-IV (AID 607; active = well fitted activation curve with a large enough effect in the main read-out, with a control signal flat, not every such curve was filed as active; also: % of control where 0% means no effect). The method in brief: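 Cell-based read-out of cAMP via a modified cyclic nucleotide-gated channel and membrane potential dye (535/590 nm) in HEK293 cells expressing PDE4 endogenously. Compounds tested up to 22.9 uM final; 100 uM RO 20-1724 reference.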

Values without a mark were called inactive. Inconclusive results are not listed. Some of the results follow. Calls of active or inactive are those of the source. Unless noted, calls follow the shape of the dose curve; as a rule, active = well fitted curve in either direction with a large enough effect (not every such curve was filed as active); inconclusive = small, poorly fitted or top-dose-only effect, or another doubt; inactive = flat fitted curve, though single readings scatter.

Sequence of Fructose-bisphosphate aldolase A (Oryctolagus cuniculus) (P00883 whole entry, looked up): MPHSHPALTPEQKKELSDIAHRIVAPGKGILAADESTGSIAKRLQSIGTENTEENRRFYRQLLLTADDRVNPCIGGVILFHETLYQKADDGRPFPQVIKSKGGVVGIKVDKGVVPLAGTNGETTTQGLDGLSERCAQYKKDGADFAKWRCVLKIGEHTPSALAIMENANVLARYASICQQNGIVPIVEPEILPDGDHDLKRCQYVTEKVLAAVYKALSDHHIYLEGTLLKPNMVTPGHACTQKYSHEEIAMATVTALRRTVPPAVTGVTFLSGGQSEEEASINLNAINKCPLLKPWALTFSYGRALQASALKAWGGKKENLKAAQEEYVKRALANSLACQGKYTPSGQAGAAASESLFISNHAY
Sequence of 3',5'-cyclic-AMP phosphodiesterase 4B (Homo sapiens) (Q07343 whole entry, looked up): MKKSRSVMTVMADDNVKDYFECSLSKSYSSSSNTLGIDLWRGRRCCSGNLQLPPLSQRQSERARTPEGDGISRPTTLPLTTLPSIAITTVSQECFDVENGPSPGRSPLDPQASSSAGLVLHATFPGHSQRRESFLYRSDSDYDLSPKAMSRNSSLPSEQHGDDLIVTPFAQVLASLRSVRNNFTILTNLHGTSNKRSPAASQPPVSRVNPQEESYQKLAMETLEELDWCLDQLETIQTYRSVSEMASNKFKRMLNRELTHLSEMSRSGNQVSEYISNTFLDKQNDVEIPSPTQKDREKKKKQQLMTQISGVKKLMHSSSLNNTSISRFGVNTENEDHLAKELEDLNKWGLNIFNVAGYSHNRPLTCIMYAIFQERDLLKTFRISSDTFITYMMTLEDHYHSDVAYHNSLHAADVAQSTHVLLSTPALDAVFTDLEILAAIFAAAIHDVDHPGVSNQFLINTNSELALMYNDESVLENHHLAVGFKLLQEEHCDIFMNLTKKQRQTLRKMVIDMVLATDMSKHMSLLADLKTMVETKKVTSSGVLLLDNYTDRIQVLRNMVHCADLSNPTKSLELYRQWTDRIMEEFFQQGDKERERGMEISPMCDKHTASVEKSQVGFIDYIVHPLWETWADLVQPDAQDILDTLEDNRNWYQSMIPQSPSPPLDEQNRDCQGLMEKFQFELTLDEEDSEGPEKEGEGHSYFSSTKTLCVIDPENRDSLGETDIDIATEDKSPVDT
Sequence of Fructose-bisphosphate aldolase (Giardia intestinalis (strain ATCC 50803 / WB clone C6)) (A8B2U2 whole entry, looked up): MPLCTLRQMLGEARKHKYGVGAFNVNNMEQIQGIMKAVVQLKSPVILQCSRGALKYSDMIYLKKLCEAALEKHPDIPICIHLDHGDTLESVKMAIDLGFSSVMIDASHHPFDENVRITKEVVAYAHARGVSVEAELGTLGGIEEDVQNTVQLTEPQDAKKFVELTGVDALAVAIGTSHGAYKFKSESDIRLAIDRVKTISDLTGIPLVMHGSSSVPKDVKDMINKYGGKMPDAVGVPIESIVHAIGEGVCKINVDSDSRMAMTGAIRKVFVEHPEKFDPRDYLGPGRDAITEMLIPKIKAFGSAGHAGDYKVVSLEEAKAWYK

`CC1CCCN(S(=O)(=O)c2ccc(C(=O)Nc3nnc(-c4ccncc4)o3)cc2)C1` (centres undefined): the compound was classed as inactive in assay [1].
On the same count and under the same terms, under `Cc1cnc(NC(=O)c2ccccn2)s1` stands “inactive”.
Consider `CCN(CC(=O)Nc1ccc(S(=O)(=O)N2CCCC2)cc1)CC(=O)Nc1cccc(OC)c1`, for which the outcome in assay [2] was inactive.
Take `CN(C)CCSCCO`: the Potency in [3] was greater than 11.4 µM; in assay [8] it was greater than 46 µM; in assay [9], greater than 9.22 µM. Besides, the figures for the activity change, negative = inhibition in assay [4], in assay [5] and in assay [6] were 7.7%, -14.3% [at 2.29 µM] and 2.29%, respectively. The activity, negative = inhibition in [7] is 9.73%. Also, the Potency entry in assay [10] was “inactive”.
Take `COc1ccc(-c2nc(N)c3ncn([C@H]4O[C@@H](CO)[C@@H](O)[C@@H]4O)c3n2)cc1`: the Potency in assay [3] was greater than 11.4 µM; in [8] it was greater than 46 µM; in assay [9], greater than 9.22 µM. Moreover, the activity change, negative = inhibition in assay [4] was -12.4%; in assay [5], -13% [at 2.29 µM]; in assay [6], 0.656%. Besides, in assay [7], the activity, negative = inhibition was 3.98%. Moreover, the Potency entry in [10] was “inactive”.
Regarding `O=C(Nc1ccccc1Cl)O/N=C(/c1ccccc1)c1ccccn1`, the call in [1] was inactive.
On to `O=C(N/N=C/c1ccccn1)c1cccnc1`, for which the compound was classed as inactive in assay [11] and in assay [2].
As to `CN(C)CCOc1ccc(Cl)cc1C(C)(C)C`, the call in [1] was inactive.
Consider `COc1cccc(Cn2c(=O)c(C)nc3cnc(Oc4cccc(Cl)c4)nc32)c1`, for which the Potency was greater than 11.4 µM in assay [3], 25.1 µM (active) in [5], greater than 9.22 µM in [8] and greater than 46 µM in assay [9]. The activity change, negative = inhibition in assay [4] is -22.3%; in [6], -7.01%. Besides, the activity, negative = inhibition in assay [7] was -2.38%. In assay [10], the Potency entry is “inactive”.
With `Cc1nc2ccc(NC(=S)N3CCC(C)CC3)cc2nc1C`, in [2], the compound was called inactive.
`Oc1ccc(Cl)cc1C=Nc1cnc2ccccc2c1`: the Potency in assay [3] was greater than 11.4 µM; in assay [8], greater than 46 µM; in assay [9] it was greater than 9.22 µM. Further, the activity change, negative = inhibition in [4] was 3.1%; in [5] it was -13.2% [at 2.29 µM]; in assay [6] it was 10.1%. Moreover, the activity, negative = inhibition in [7] was -10.7%. For the same compound, in [10], the Potency entry is “inactive”.
With `OCCCNc1ncnc2[nH]ncc12`, the Potency in assay [3] is greater than 11.4 µM; in [5], 6.31 µM (active); in [8] it was greater than 46 µM; in assay [9] it was greater than 9.22 µM. Moreover, the activity change, negative = inhibition was 7.33% in assay [4] and 0.588% in [6]. Moreover, the activity, negative = inhibition in assay [7] is -7.35%. For the same compound, the Potency entry in [10] and in assay [12] was “inactive” in each case.
